Screening data deposited in PubChem by National Center for Advancing Translational Sciences (NCATS).
An excerpt weighted towards active compounds, which were near 4.7% of everything screened.
TRHR enhancer-1 = allosterically enhances the human TRH receptor. P34981. AID 493056. TRHR cells, fluo-8 calcium fluorescence, EC20 TRH enhancement. hit rate 0.66% among 360,000. enhancement, % at 2 µM; in the data active = enhancement above about 30%; note: 0% is about no effect
Target sequence (P34981 whole entry, looked up): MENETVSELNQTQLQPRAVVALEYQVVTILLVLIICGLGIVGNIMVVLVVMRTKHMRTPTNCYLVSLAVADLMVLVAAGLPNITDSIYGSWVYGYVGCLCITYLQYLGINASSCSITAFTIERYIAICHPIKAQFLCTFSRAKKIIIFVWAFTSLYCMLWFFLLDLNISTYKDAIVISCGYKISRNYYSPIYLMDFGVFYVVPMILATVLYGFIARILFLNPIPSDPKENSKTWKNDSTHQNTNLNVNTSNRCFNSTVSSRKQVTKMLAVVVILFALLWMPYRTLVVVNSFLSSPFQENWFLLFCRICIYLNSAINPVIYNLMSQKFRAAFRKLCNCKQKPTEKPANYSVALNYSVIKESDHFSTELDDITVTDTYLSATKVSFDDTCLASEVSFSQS
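Enhancer read-out: after compound pinning and an initial kinetic agonist-mode read, an EC20 of TRH (10 nM final) was injected and fluo-8 calcium signal (Ex 480/Em 530) followed at 1 s/cycle for 100 cycles in TRHR-expressing cells.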
TRHR agonist-1 = TRH receptor (human) agonism; P34981; TRHR cells, calcium flux fluo-8, FDSS agonist mode; activation, % at 2 µM; hit rate 0.18% among 360,000; note: 0% is about no effect
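Read-out: compound-evoked intracellular calcium rise in TRHR cells, fluo-8 dye, kinetic FDSS fluorescence at 1 s/cycle following a 10-cycle baseline. Cells cultured overnight before dye loading (30 min–1.5 h, RT).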
D1 agonist = human D1 receptor agonism; P21728; HEK293 T-REx D1 cells, calcium flux, agonist mode; activation, % at 2 µM; hit rate 1% among 360,000; AID 504660; note: 0% is about no effect
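Agonism was scored from calcium flux recorded over 180 s (1 read/s) after pintool compound addition, following a 10-cycle baseline. Cells were inducible force-coupled HEK293 TREx D1, plated overnight at 30 C and loaded with no-wash calcium dye.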
D1 antagonist = antagonists of human D1 dopamine receptor | P21728 | hit rate 3.2% among 360,000 | AID 504652 | HEK293 TREx D1 cells, calcium flux, dopamine EC80; active compounds read low | activity change, negative = inhibition, % at 10 µM; in the data active = activity change below about -30%; note: % is set by controls: 0 for no effect and ±100 for the full control effect
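HEK293 T-REx cells expressing inducible, force-coupled D1 receptor; no-wash Ca dye, 30–90 min RT. Cmpd → 180 s read at 1 Hz → EC80 DA → 180 s read.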
D1 potentiator = enhances dopamine response at the human D1 receptor; HEK293 TREx D1 cells, calcium flux, dopamine EC20 potentiation; potentiation, % at 10 µM; hit rate 0.036% among 360,000; in the data active = potentiation above about 30%; note: 0% is about no effect
TRHR enhancer-2 = confirmation of human TRH receptor allosteric enhancers; shares compounds with TRHR enhancer-1; TRH receptor cell assay, enhancer confirmation qHTS; 970 tested, under 10 active; activity change, negative = inhibition, % at 46.1 µM; AID 493076; active = well fitted curve in the direction sought with a large enough effect; inconclusive = small, poorly fitted or top-dose-only effect, or another doubt; inactive = no such curve, though single readings can be large; an effect the other way counts as inactive or inconclusive;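 note: compound effect scored on response to added TRH at EC20 of 10 nM; 0% is about no effect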
TRHR agonist-2 = human TRH receptor agonism confirmation. Potency, µM (titrated, usually from 46.1 µM), for the others: at the top dose activation, hits mostly activators. TRHR-expressing cells, agonist activation read-out. shares compounds with TRHR enhancer-1. hit rate 8% among 970; active = well fitted curve in the direction sought with a large enough effect; inconclusive = small, poorly fitted or top-dose-only effect, or another doubt; inactive = no such curve, though single readings can be large; an effect the other way counts as inactive or inconclusive; note: potency is the fitted concentration of half-maximal effect; 0% is about no effect; nearly all actives have a fitted effect of over 75% in size
* = called active by the depositor; ? = inconclusive; . = no result shown. Cut-off read from the data, not from the text of the source, unless noted: active = activation above about 30%; inactive = the rest.

SMILES	TRHR enhancer-1	TRHR agonist-1	D1 agonist	D1 antagonist	D1 potentiator	TRHR enhancer-2	TRHR agonist-2
CNC(=S)N(CCO)Cc1cc2cc3c(cc2[nH]c1=O)OCO3	6.4	0.9	2.3	-17.2	-2.2	.	.
CC(=O)N1CCCc2cc(S(=O)(=O)N(C)CC(=O)Nc3ccc(C(C)C)cc3)ccc21	-0.6	-0.4	7.1	-11.0	-4.0	.	.
COc1cccc(NS(=O)(=O)c2cc(-c3cnc(C4CC4)o3)ccc2C)c1	4.5	-0.6	-1.4	-11.6	0.3	.	.
COc1cc(OC)cc(C(=O)Nc2cccnc2)c1	50.3*	-0.2	0.9	13.3	6.0	-1.2	3.4%
CC(C)OCCCNC(=O)c1ccc2c(c1)N(Cc1c(F)cccc1Cl)C(=O)c1ccccc1S2	-12.5	0.0	6.6	-6.9	0.9	.	.
Cc1cc(NC(=O)c2cc(-c3cccc(Cl)c3)on2)nn1Cc1ccc(Cl)cc1	-5.6	2.1	4.6	10.7	-1.1	.	.
O=C(NCc1ccc(F)cc1)c1c(O)nc2ccccn2c1=O	-0.8	-0.3	-0.8	1.7	-6.1	.	.
COc1ccc(C(C[N+](=O)[O-])c2c(-c3ccccc3)cc3ccccn23)cc1 (centres undefined)	53.5*	-0.2	7.0	5.5	-0.9	-0.8	3.7%
Cc1cc(C)c2c(=O)cc(C(=O)Nc3sc4c(c3C(=O)NCc3cccnc3)CCCC4)oc2c1	1.7	-0.4	0.1	5.2	0.5	.	.
CCCCCn1nc(-c2ccccc2)c2nc3ccccc3nc21	9.6	25.9	37.3*	20.6	6.9	1.8	16.4µM*
Cc1ccc(CN2C(=O)N/C(=C\c3ccc(N4CCOCC4)cc3)C2=O)cc1	-2.5	-0.2	2.0	-2.0	-6.0	.	.
CCOC(=O)Cc1csc(SCC(=O)NC2CCCC2)n1	51.6*	0.0	1.5	-11.6	-7.8	-5.4	0.4%
CC(C)C(=O)N(Cc1ccccc1)c1ccccn1	2.8	-4.3	6.1	-5.8	2.6	.	.
CC(C)Cn1c(=O)c2ccccc2n2c(CCC(=O)Nc3cccc(Cl)c3)nnc12	-2.1	-0.1	-0.1	-3.9	-2.8	.	.
CC1(C)CC(=O)C(C=Nc2ccc(C(=O)c3ccccc3)cc2N=CC2=C(O)CC(C)(C)CC2=O)=C(O)C1	-2.6	26.7	86.2*	-14.1	-0.5	-4.5	1.9%
O=S(=O)(NCc1ccc(Cl)cc1)c1cccc2cccnc12	-1.5	0.0	1.3	0.7	-2.4	.	.
COCCCNC(=O)CCCN1C(=O)CCn2nc(-c3cn(C)c4ccccc34)cc21	-11.6	-0.5	0.6	-6.1	-1.6	.	.
O=C(Cc1nc2ccccc2[nH]c1=O)c1ccccc1	0.5	31.0*	51.6*	-7.2	-4.0	-3.6	?
CCC(C(=O)NCc1cccnc1)c1ccccc1 (centres undefined)	41.8*	0.1	1.0	13.5	-4.7	-1.6	-0.7%
C[C@@H](C(=O)N1CCNCC1)n1cc(CCCN=C(N)N)nn1	64.1*	0.2	5.9	0.3	-2.1	-2.3	-0.7%
O=c1c2oc3ccccc3c2n(Cc2ccccc2Cl)c(=O)n1Cc1ccc2c(c1)OCO2	0.3	-0.1	2.5	4.3	-4.0	.	.
CCOC(=O)c1[nH]c2ccccc2c1NC(=O)c1ccccc1F	4.7	-0.3	-0.3	-0.6	1.3	.	.
CCOC(=O)c1c(C)c(-c2ccccc2)n(CC(=O)NC(CC)Cc2ccccc2)c1C (centres undefined)	-4.2	0.9	8.2	-16.3	-7.0	.	.
Cc1nc(CC(=O)Nc2nc(-c3ccccc3)cs2)cs1	7.1	-0.7	2.2	-10.0	9.0	.	.
Cc1ccc2[nH]c(CSc3nnc(NC(=O)COc4ccccc4F)s3)cc(=O)c2c1	0.8	0.0	-0.9	-5.5	-0.3	.	.
Cc1[nH]c(=O)[nH]c(=O)c1S(=O)(=O)N1CCN(c2ccccc2Cl)CC1	23.0	0.4	1.5	-4.4	-5.7	.	.
CN(Cc1cnn(C)c1)Cc1nc(COc2ccccc2)no1	46.5*	1.0	4.3	-4.2	0.8	-1.7	0.2%
